# DRD3 antagonist = D3 dopamine receptor (human) antagonism; D3R cells, DiscoveRx beta-arrestin luminescence, antagonist mode; stronger effect = lower value; max response, negative = inhibition, %; hit rate 2.5% among 360,000; AID 652054; in the data active = max response below about -50%; inconclusive = no clear call, values can overlap the other calls
# Target sequence (P35462 whole entry, looked up): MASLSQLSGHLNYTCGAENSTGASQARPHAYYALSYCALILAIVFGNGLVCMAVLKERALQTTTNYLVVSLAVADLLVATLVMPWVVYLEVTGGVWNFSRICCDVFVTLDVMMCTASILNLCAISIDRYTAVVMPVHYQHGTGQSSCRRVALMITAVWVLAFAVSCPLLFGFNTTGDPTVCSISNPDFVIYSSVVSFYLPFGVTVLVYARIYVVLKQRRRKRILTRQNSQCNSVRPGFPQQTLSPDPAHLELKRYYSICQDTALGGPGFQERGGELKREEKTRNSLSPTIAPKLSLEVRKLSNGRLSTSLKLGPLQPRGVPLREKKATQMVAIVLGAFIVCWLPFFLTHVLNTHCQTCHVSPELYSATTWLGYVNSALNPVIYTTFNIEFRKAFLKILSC
#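 Cells expressing the human receptor were seeded at 1500 cells/well, incubated overnight at 37 degrees C in 5% CO2, then exposed to library compounds with dopamine controls for 90 minutes at 37 degrees C before luminescent detection.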
# D3 ag = activates the human D3 dopamine receptor. P35462. D3R DiscoveRx beta-arrestin cells, luminescence, 90 min. max activation, %. hit rate 0.58% among 410,000; in the data active = max activation above about 30%
#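 Agonist mode: compounds and dopamine controls were applied to plated cells for 90 min at 37 degrees C after an overnight attachment at 1500 cells/well. Luminescent read-out followed 30 - 60 minutes at room temperature with DiscoveRx detection reagent.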
# ATXN2 expr inh = ATXN2 expression inhibition. HEK-293 ATXN2-luciferase reporter, luminescence, 24 h. Potency, µM (titrated, usually from 57 µM), hits mostly inhibitors. hit rate 0.72% among 360,000. AID 1745845; also: nearly all actives have a fitted effect of over 55% in size
#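 ATXN2-luciferase reporter cells (luciferase flanked by upstream and downstream ATXN2 gene portions) were treated 24 h at 37 °C with compounds at up to 57 uM. SteadyGlo luminescence gave expression; GF-AFC fluorescence gave viability.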
# S2 tox = viability counter-screen for ATXN expression inhibitors; S2 cells (HEK-293 line with an ATXN2-luciferase reporter) viability, CellTiter-Fluor protease fluorescence, 24 h; Potency, µM (top dose mostly 56.7 µM), usual class: cytotoxic; hit rate 0.49% among 400,000; AID 651635; also: nearly all actives have a fitted effect of over 40% in size
# IL-1B inflam inh = blocks inflammasome-driven IL-1 beta release; activity change, % at 57.5 µM; hit rate 4.7% among 360,000; THP-1 LPS/ATP IL-1B secretion, AlphaLISA, 16 h; stronger effect = lower value; in the data active = activity change below about -50%; inconclusive = mostly about -30% to -49%
#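 Secreted IL-1B measured by AlphaLISA bead assay after 16 h compound exposure of THP-1 cells; compounds (final up to 57.5 uM) added 1 h before LPS (250 ng/mL) and ATP (1.25 mM) stimulation; lower signal means less secretion.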
# Integrin act MD = integrin-mediated muscular dystrophy alleviation activation; alpha7betagal myoblasts, beta-gal FDG fluorescence, 48 h; hit rate 0.064% among 350,000; Potency, µM (top dose mostly 38.3 µM), actives largely listed as activators; also: nearly all actives have a fitted effect of over 60% in size
#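 Alpha7betagal+/- myoblasts (passage 13) were plated 16-24 hr, then exposed to compounds (1:260 dilution of DMSO stock) for 48 hours at 37C. After MPER lysis, β-galactosidase reporter activity was read as FDG fluorescence (ex 480/em 540) after 30 minutes.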
# Hits are given with their value; n = inactive; u = inconclusive; x = no result given; ! = not active in a repeat; [ ] = another dose, or the depositor's remark. Most compounds without a hit are left out; they make up all but 7% or so of the library. Unless noted, calls follow the shape of the dose curve; as a rule, active = well fitted curve in the direction sought with a large enough effect; inconclusive = small, poorly fitted or top-dose-only effect, or another doubt; inactive = no such curve, though single readings can be large; an effect the other way counts as inactive or inconclusive.
SMILES,DRD3 antagonist,D3 ag,ATXN2 expr inh,S2 tox,IL-1B inflam inh,Integrin act MD
CN(C)C(=S)SC(=S)N(C)C,x,n,2.5µM,2.5µM,x,x
O=C1C=CC(=O)N1c1cccc2cccnc12,n,n,n,n,n,n
CCOc1ccc(CCN2C(=O)C(=O)N([C@@H](Cc3ccccc3)CN3CCC[C@H]3CN3C(=O)C(=O)NC[C@@H]3CC(C)C)C[C@@H]2Cc2ccc(O)cc2)cc1,n,n,u,u,-53,x
CN1CCc2c(c3ccccc3n2Cc2ccccc2)C1,-91!,n,n,u,n,n
Cc1ccc(Cl)cc1NC(=O)C1CCCN1S(=O)(=O)c1ccc(-c2ccc(=O)[nH]n2)s1 (stereo not given),n,n,n,n,-77,n
Nc1nc(NCCc2ccccc2)nc(NCc2ccccc2)c1[N+](=O)[O-],n,n,u,u,n,n
O=C1ON=C(c2ccccc2)/C1=C/c1ccc(OS(=O)(=O)c2ccccc2)cc1,n,n,n,n,n,n
CC(=O)C1=C(O)CCC1=NCCc1ccccc1,n,n,n,u,n,u
O=C(NCC(=O)N1CCN(C(=O)c2ccccc2)CC1)c1ccccc1,n,n,n,n,n,n
S=C(NCc1ccco1)Nc1cc(Cl)c(Cl)cc1Cl,n,n,n,n,-52,n
Cc1ccc(CSC(Nc2ccc(F)cc2)=C(C#N)C#N)cc1,u,n,n,n,-57,n
Cc1cc(C)n(/N=C/c2cc([N+](=O)[O-])ccc2O)c(=O)c1,-67.4,n,n,n,n,n
Cc1ccc(C2C(C#N)=C(N)Oc3cc(N)ccc32)cc1 (stereo not given),n,n,x,n,n,n
O=C(CN1C(=O)COc2ccccc21)NCCN1CCC(Cc2ccccc2)CC1,-57,n,n,n,n,n
CC(=O)c1cccc(NC(=O)c2ccc3c(c2)OCO3)c1,n,n,n,n,n,n
CC(C)(C)c1nn(-c2ccccc2)c2[nH]c(=O)c(C=O)cc12,-101,n,x,n,n,n
Cc1nn(Cc2cccc(F)c2)c(C)c1NC(=O)c1ccc(COc2ccccc2Cl)cc1,n,n,3.2µM,u,n,n
CN(C)CCCCOc1ccccc1-c1ccccc1,-77,n,n,n,n,n
Cc1ccc(SCCc2cc[n+](CC(=O)c3ccccc3)cc2)cc1,n,n,x,n,-151,n
CCN(CC)S(=O)(=O)c1ccc(C)c(NC(=S)N2CCN(C/C=C/c3ccccc3)CC2)c1,n,n,x,u,n,n
COc1ccc(CNC(=O)Cn2nc([N+](=O)[O-])cc2C)cc1,n,n,x,n,n,n
CCOc1ccc(C(=O)NNC(=O)CCNC(=O)c2ccco2)cc1OC,n,n,n,n,n,n
CCN1CCCC1CN(Cc1cc2c(C)cc(C)cc2[nH]c1=O)C(=O)NC1CCCCC1 (stereo not given),n,n,n,u,-67,n
CCC(CC)NC(=O)COC(=O)CCC(=O)c1ccc(Cl)cc1,n,41,n,n,n,n
CCCc1cc(=O)[nH]c(SCC(=O)Nc2sc(C(N)=O)c(C)c2C(=O)OCCOC)n1,n,n,u,n,n,n
SMILES,DRD3 antagonist,D3 ag,ATXN2 expr inh,S2 tox,IL-1B inflam inh,Integrin act MD
Oc1cc2c(cc1O)[C@@H](c1ccccc1)CNCC2,n,n,n,n,n,x
CCOc1cccc(-c2nc3c(s2)CCc2onc(-c4cccc([N+](=O)[O-])c4)c2-3)c1,n,n,n,n,n,n
CCCCC(=O)NC(c1ccc([N+](=O)[O-])cc1)c1c(O)ccc2ccccc12 (stereo not given),-52,n,u,u,-60,n
O=C1C2CCCN2C(=S)N1Cc1ccccc1 (stereo not given),n,n,n,u,n,n
CN(C)c1ccc(C(=O)Nc2sc(Nc3ccccc3)nc2C(N)=O)cc1,x,n,x,x,x,x
Cc1cc(N2CCN(C)CC2)ccc1NC(=O)c1cccc(S(=O)(=O)N2CCc3ccccc3C2)c1,n,n,n,u,-103,n
COc1cccc(NC(=O)CN(C)C(=O)c2cc(-c3ccco3)nc3ccccc23)c1,n,n,n,n,n,n
Cc1nn(Cc2c(F)c(F)c(F)c(F)c2F)c(C)c1NC(=O)c1cccc(COc2ccccc2Cl)c1,n,n,u,n,n,n[7.66 µM]
CCOC(=O)c1cnc(-n2nc(C)cc2C)nc1NC,u,n,n,n,n,n
C[C@H](O)c1[nH]c2cc(F)ccc2c1[C@H](C)O,n,n,n,n,n,n
CCOC(=O)c1cnc2c(OC)cccc2c1N1CCN(c2ccc(OC)cc2)CC1,n,n,u,n,n,n
O=Nc1c(O)n(Cc2ccc(Cl)c(Cl)c2)c2ccccc12,n,n,u,u,-59,n
CCOC(=O)c1c(C)[nH]c(C)c1S(=O)(=O)NCC1CCN(Cc2ccccc2F)CC1,n,n,x,u,n,n
O=C(Nc1ccc(S(=O)(=O)Nc2nccs2)cc1)c1ccc(F)cc1,n,n,n,n,n,n
CCCCCN(C(=O)CCC(=O)OCC(=O)c1c(C)cc(C)cc1C)c1c(N)n(CCCC)c(=O)[nH]c1=O,n,n,n,n,-76.7,n
Cc1ccc(NS(=O)(=O)c2cc(C(=O)NCCSc3ccc(C)cc3)ccc2C)cc1,n,n,u,u,-53,n
COc1ccccc1NC(=O)C1CCOC1=O (stereo not given),n,n,n,n,n,n
CC(CC(=O)Nc1ccc2c(c1)c(=O)n(C)n2-c1ccccc1F)c1ccccc1 (stereo not given),-90,n,n,n,n,x
COC(=O)C1(Cc2cc(-c3ccc(OC)cc3OC)no2)CCN(C(=O)OC(C)(C)C)CC1,n,77.1,n,u,n,n
COc1cccc(NC(=O)CCC(=O)NCc2ccco2)c1,n,n,n,n,n,n
C=C(CN(C)C)C(=O)c1ccc(OC2OC(COC(C)=O)C(OC(C)=O)C(OC(C)=O)C2OC(C)=O)cc1 (stereo not given),-82,n,u,9.5µM,-101,n
CCc1ccc(-c2cc(C(F)(F)F)n3nc(C(=O)Nc4cnn(Cc5ccc(C)cc5)c4)cc3n2)s1,n,n,11µM,u,n,n
CCOC(=O)c1nc(C)n(-c2cc(OC)c(Cl)cc2Cl)n1,n,n,n,n,-92.4,n
O=C(Oc1cccc2ccccc12)C1CC1,n,n,n,x,n,n
Clc1ccc(Cl)c(OCCN2CCCC2)c1,-74.8,n,x,n,n,n
Cc1ccc(-c2csc(N(CCCN(C)C)C(=O)c3ccco3)n2)cc1,u,n,n,n,-77.0,n
CCc1ccc(CNC(=O)CCc2nnc(Cc3cccc(C(F)(F)F)c3)o2)nc1,n,n,n,n,n,n
CCN1C(=O)CSC1=NC12CC3CC(CC(C3)C1)C2,n,n,n,n,-66,n
CN(c1ccc(C(=O)NCCSCc2ccco2)cc1)S(C)(=O)=O,n,n,n,u,n,n
